Tb PYK inh = T. brucei pyruvate kinase inhibition | Potency, µM (doses to about 76.8 µM), for the others: top-dose activity, negative = inhibition, hits mostly inhibitors | hit rate 0.12% among 410,000 | TbPYK enzyme, Kinase-Glo Plus ATP luminescence, 45 min; note: % is set by controls: 0 for no effect and ±100 for the full control effect; nearly all actives have a fitted effect of over 50% in size
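T. brucei PYK with substrate was exposed to pin-transferred compounds across a concentration series, then started with 130 uM ADP (final). After 45 min at room temperature, Kinase-Glo Plus luminescence was read, normalized and curve-fitted.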
RE007 growth inh = less growth of the S. pombe RE007 Vpr strain; S. pombe RE007 Vpr strain, BacTiter-Glo ATP luminescence, 24 h; Potency, µM (doses to about 92.2 µM), inactives show at the highest dose activity change, negative = less growth, most hits filed as inhibitors; hit rate 0.21% among 360,000; AID 651644; active = well fitted falling curve with a large enough effect; note: % is set by controls: 0 for no effect and ±100 for the full control effect; nearly all actives have a fitted effect of over 50% in size
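Fission yeast strain RE007, carrying one chromosomally integrated HIV-1 vpr copy, was seeded at OD 0.01 in PMG+AL medium with 23 nL pinned compound. After 24 h at 30 °C and 99% humidity, viability was read by BacTiter-Glo luminescence.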
NS1 function inh = blocks influenza NS1 protein function | AID 2326 | hit rate 0.4% among 270,000 | Potency, µM (titrated, usually from 46.1 µM), for inactives: at the highest dose activity, positive = more growth; calls by dose curve; note: actives are rising curves; nearly all actives have a fitted effect of over 50% in size
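Recovery from NS1-induced slow growth read by OD600 in budding yeast switched to galactose assay medium (pH 6.0, -URA) at 1:100 dilution. Compound 23 nl per well; the matching strain lacking NS1 serves as control.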
Sm TGR block = blocks Schistosoma mansoni thioredoxin glutathione reductase. Q962Y6. purified TGR, DTNB reduction, TNB absorbance 405 nm. Potency, µM (series often up to 114 µM), inactives show at the highest dose activity change, negative = inhibition, most hits filed as inhibitors. hit rate 3% among 360,000; note: % is set by controls: 0 for no effect and ±100 for the full control effect; nearly all actives have a fitted effect of over 60% in size
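First, TGR (20 nM dispensed) and NADPH were mixed with compound. Second, a 15 min room-temperature incubation followed. Third, further NADPH and then DTNB were added to start the reaction. Finally, TNB absorbance was monitored kinetically.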
FBPA Giardia inh = Giardia lamblia aldolase inhibition. A8B2U2. purified Giardia FBPA. Potency, µM (titrated, usually from 59.6 µM), without a hit: at the highest dose activity, negative = inhibition, usual class: inhibitors. hit rate 0.71% among 290,000. AID 2451; note: % is set by controls: 0 for no effect and ±100 for the full control effect; nearly all actives have a fitted effect of over 55% in size
Target sequence (A8B2U2 whole entry, looked up): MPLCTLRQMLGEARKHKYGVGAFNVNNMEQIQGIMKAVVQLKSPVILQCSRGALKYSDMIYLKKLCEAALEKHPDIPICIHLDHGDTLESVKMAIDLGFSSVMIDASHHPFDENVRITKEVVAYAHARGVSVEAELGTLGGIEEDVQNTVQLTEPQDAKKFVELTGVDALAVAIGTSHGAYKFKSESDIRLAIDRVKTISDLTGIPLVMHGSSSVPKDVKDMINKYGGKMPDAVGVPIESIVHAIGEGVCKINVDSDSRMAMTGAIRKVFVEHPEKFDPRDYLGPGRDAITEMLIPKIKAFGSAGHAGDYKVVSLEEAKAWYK
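40 nM FBPA preincubated 10 min at RT with compound (up to 57.5 uM final), then substrate plus GAPDH/TPI/NAD/arsenate coupling and diaphorase/resazurin added. Fluorescence read after 20 min at RT, 525/598 nm.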
LmPK inh = inhibitors of Leishmania mexicana pyruvate kinase; purified LmPK, Kinase-Glo ATP luminescence, 1 h; Potency, µM (doses to about 57.5 µM), for inactives: at the top dose activity change, negative = inhibition, actives largely listed as inhibitors; hit rate 0.37% among 290,000; note: % is set by controls: 0 for no effect and ±100 for the full control effect
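Screened at intermediate enzyme activity to detect both inhibitors and activators: LmPK at 0.1 nM, with a 0.5 nM enzyme column as activation reference. PEP 0.5 mM, ADP 0.1 mM; ATP detected by luminescence after 1 h.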
* = called active by the depositor; ? = inconclusive; · = no result shown. An excerpt weighted towards active compounds, which were near 3.5% of everything screened. Unless noted, calls come from the whole dose curve; as a rule, active = well fitted curve in the direction sought with a large enough effect; inconclusive = small, poorly fitted or top-dose-only effect, or another doubt; inactive = no such curve, though single readings can be large; an effect the other way counts as inactive or inconclusive. Potency is the fitted concentration of half-maximal effect.

SMILES	Tb PYK inh	RE007 growth inh	NS1 function inh	Sm TGR block	FBPA Giardia inh	LmPK inh
FC(F)(F)c1cc(NC(=S)N2c3ccccc3-n3cccc3[C@H]2c2cccnc2)cc(C(F)(F)F)c1	·	·	-16%	·	·	·
COc1ccc(C(C)=O)cc1CN(C)C	1%	-15%	-3%	5µM*	-16%	-1%
Cc1ccc(NC(=O)CSc2nc3ccccc3nc2Cc2ccccc2)c(C)c1	-2%	·	·	1%	·	·
COc1cc(NS(=O)(=O)c2ccc(NC(=O)COc3cccc(C)c3)cc2)nc(OC)n1	?	7%	?	4%	-14%	1%
O=[N+]([O-])c1ccc(CN2CCN(c3ccccc3Cl)CC2)o1	0%	0%	-5%	0%	?	-4%
